Key:
Type in all cases: functional
[1] = test system: Plasmodium falciparum; experiment: GSK_TCMDC: Inhibition of Plasmodium falciparum 3D7 in whole red blood cells, using parasite LDH activity as an index of growth. Test compounds present at 2uM
[2] = test system: Plasmodium falciparum; experiment: GSK_TCMDC: Inhibition of Plasmodium falciparum Dd2 in whole red blood cells, using parasite LDH activity as an index of growth. Test compounds present at 2uM
[3] = test system: HepG2; experiment: GSK_TCMDC: Percent inhibition of human HepG2 cell line. Test compounds present at 10uM.

Structure (SMILES)	Inhibition [1]	Inhibition [2]	Inhibition [3]
CCNc1cc(C(=O)NC(Cc2ccccc2)C(O)CNC2CCSCC2)cc(N2CCCC2=O)c1 (stereo not given)	99%	98%	0%
Cl.O=c1cc(NCCCNCc2ccc(Cl)c(Cl)c2)[nH]c2ccc(Cl)cc12	100%	54%	11%
COc1ccc(CNCc2ccccc2)cc1-c1ccc(S(=O)(=O)NCCN2CCCC2)c(C)c1.O=C(O)C(F)(F)F	99%	50%	33%
CC(C)(C)c1ccc(CNCCOc2ccc(Nc3nnc(-c4ccc(-c5ncc[nH]5)cc4)o3)c3ccccc23)cc1.O=C(O)C(F)(F)F	100%	88%	43%
Cc1cccc2nc(-c3ccc(-c4cccc(NC(=O)C(=O)c5cccn5C)c4)cc3)[nH]c12	98%	17%	30%
CN(c1ccccc1)S(=O)(=O)c1cccc(NC(=O)c2ccc(-n3ccnc3)c([N+](=O)[O-])c2)c1	83%	0%	19%
Cl.O=C(Nc1ccnc2ccccc12)NC1CCN(Cc2ccccc2)CC1	96%	43%	18%
COc1ccc2nccc([C@@H](O)CN3CCC(NC(=O)C(c4cc5ccccc5o4)N4CCN(C(c5ccccc5)c5ccccc5)CC4)CC3)c2c1 (stereo not given in full)	100%	100%	18%
CCCCCCCn1c(=N)n(CC(O)c2ccc(Cl)c(Cl)c2)c2ccccc21.Cl (stereo not given)	98%	100%	99%
Cc1cc(C(F)(F)F)nn1-c1ccc(NC(=O)c2ccco2)cc1	94%	93%	14%

— ChEMBL document CHEMBL1157539, “Thousands of chemical starting points for antimalarial lead identification” (Nature, 2010)
